DAX1 inh-1: inhibitors of DAX1 repression of SF-1 activated StAR promoter. AID 652010. HEK293T StAR-luciferase reporter, SF-1/DAX-1 repression relief. 370,000 compounds, 1.1% hits. inhibition, % at 6.8 µM;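 active = inhibition above the mean over all tested compounds plus 3 SD, cut at about 3.6% in these data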;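 note: higher inhibition means more luminescence from relief of DAX-1 repression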
ssDAF-12 act: activators of S. stercoralis DAF-12 nuclear receptor | 370,000 compounds, 1% hits | HEK293 ssDAF-12/GRIP1 lit1-tk-luc reporter, luminescence; % of 3 µM dafachronic acid response | activation, % at 6.8 µM;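 active = activation above the mean over all tested compounds plus 3 SD, cut at about 0.9% in these data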
FXN GAA850 act: activators of GAA850 frataxin (FXN) promoter; HEK293 lucGAA850 FXN promoter luciferase reporter, 24 h; percent of 10 µM SAHA response; 360,000 compounds, 0.56% hits; activation, % at 6 µM;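 active = activation above the average of all compounds screened plus 3 SD, cutoff fixed separately per campaign, cut at about 7.5% in these data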
hcDAF-12 act: H. contortus DAF-12 activation, primary screen. HEK293 hcDAF-12 lit1-tk-luc reporter, luminescence; 0% DMSO, 100% Δ7-dafachronic acid. activation, % at 6.8 µM. 370,000 compounds, 1.4% hits. AID 652067;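 active = activation above the mean of all tested compounds plus 3 SD, cut at about 5.5% in these data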
hgDAF12 agonist: hgDAF-12 agonism, primary luciferase screen; HEK293 GAL4-hgDAF12 UAS-luciferase reporter, agonist luminescence; normalized to butyrate control; activation, % at 6.8 µM; 370,000 compounds, 1.8% hits;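 active = activation above a cutoff set at the mean of all screened compounds plus 3 SD, cut at about 10% in these data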
DAX1 inh-2: inhibitors of human orphan nuclear receptor DAX1 (NR0B1); P51843; HEK293 Gal4-DAX1 luciferase reporter, luminescence; inhibition, % at 6.75 µM; 340,000 compounds, 0.99% hits;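 active = inhibition above the mean over all tested compounds plus 3 SD, cut at about 4.2% in these data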;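 note: inhibition shows as a rise in luminescence from relieved DAX1 repression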
Target sequence (P51843 207-470 limits assumed): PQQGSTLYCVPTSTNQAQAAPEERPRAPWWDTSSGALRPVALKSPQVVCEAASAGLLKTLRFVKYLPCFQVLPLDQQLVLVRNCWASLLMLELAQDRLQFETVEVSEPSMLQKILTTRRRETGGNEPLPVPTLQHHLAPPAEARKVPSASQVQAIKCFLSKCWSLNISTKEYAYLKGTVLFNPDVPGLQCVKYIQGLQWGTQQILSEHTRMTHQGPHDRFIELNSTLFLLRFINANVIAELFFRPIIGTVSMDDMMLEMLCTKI
Numbers stand for hits; i = inactive; nt = no result given. Sampled rows, rich in hits. Any-hit rate of the full collection: about 4.5%.

SMILES	DAX1 inh-1	ssDAF-12 act	FXN GAA850 act	hcDAF-12 act	hgDAF12 agonist	DAX1 inh-2
CC1=NN(c2ccccc2)C(=O)C1c1ccccc1 (stereo not drawn)	i	i	i	i	i	i
Cc1ccc(C(=O)C=CC=Cc2ccccc2)cc1	i	i	i	i	i	4.5
Cc1ccc(-c2nc3c(C)cc(Br)cn3c2Cc2ccsc2)cc1	i	i	nt	i	10.6	nt
Cc1ccc(-c2nc3cc(C)c(Br)c(C)n3c2CC(C)(C)C)cc1	i	1.5	nt	6.5	i	nt
O=C(CSC(=S)N1CCCCC1)c1ccccc1	i	i	i	i	i	i
CNC(C)C#Cc1ccc2c(=O)c3cc(C)c(C)cc3oc2c1 (stereo not drawn)	i	i	i	i	11.4	i
CCOC(=O)C1=C(C(=O)OCC)C2N(Cc3ccc(C(F)(F)F)cc3)c3ccccc3[C@@]23C[C@@H](C(=O)OC)N(S(=O)(=O)c2cccs2)C3=N1 (stereo partly drawn)	i	i	nt	i	i	nt
O=C(Cc1ccccc1[N+](=O)[O-])NCc1ccncc1	i	1.1	i	i	i	i
Oc1ccccc1/C=N/Nc1nccnc1Cl	i	i	i	i	i	i
Cc1ccc(C)c(N(C(=O)c2csnn2)C(C(=O)NC2CCCCC2)c2cccnc2)c1 (stereo not drawn)	i	i	i	i	i	4.4
O=C(O)COc1ccc(/C=C/c2nc(-c3ccccc3O)n[nH]2)cc1	i	i	i	i	i	i
O=C(NC1CCCC1)C(c1ccccc1)N(C(=O)c1csnn1)c1ccccc1F (stereo not drawn)	i	i	i	i	i	4.7
O=C1c2ccccc2NC(c2ccccc2O)N1O (stereo not drawn)	i	i	i	i	i	i
Clc1ccc(Nc2nnc(-c3ccc4c(c3)OCO4)o2)cc1	3.9	i	nt	i	i	nt
O=C(CSc1nnc(-c2ccccn2)n1-c1ccccc1)Nc1cccc2ccccc12	i	i	nt	i	i	nt
Cc1cc(C(=O)N/N=C(\CCC(=O)O)c2cccs2)c2ccccc2n1	i	i	i	i	i	i
CSc1nc2ccc(NC(=O)C3=NNC(=O)CC3)cc2s1	i	i	i	5.6	i	i
O=C(/C=C/c1cccc(F)c1)OCC(=O)N1CCCc2ccccc21	i	i	i	i	i	i
COC(=O)c1ccccc1NC(=O)NCC1CCN(Cc2ccc(OC)cc2)CC1	i	i	nt	i	i	nt
COc1cc(-n2c(=O)c3ccccc3n(CC(=O)c3ccc(Br)cc3)c2=O)cc(OC)c1OC	i	i	i	i	i	5.4
COC(=O)[C@]1(CNC(=O)C(C)(C)C)CC(=O)N(Cc2ccc(Cl)cc2)[C@@H]1c1ccc(OC)cc1	i	i	nt	i	i	nt
c1ccc(-c2noc(-c3cccnc3)n2)cc1	3.6	i	i	i	i	i
Cc1ccc(NC(=O)CN(C)C(=O)/C=C/c2cccs2)cc1	i	1.3	i	i	i	i
C[C@H]1[C@@H](OC(=O)N2CCOCC2)CC[C@@]23CCCN2C(=O)CCC[C@@H]13	nt	i	nt	i	i	nt
COc1ccc(/C(C)=N/Nc2nncc3ccccc23)cc1	i	i	i	i	i	i
SMILES	DAX1 inh-1	ssDAF-12 act	FXN GAA850 act	hcDAF-12 act	hgDAF12 agonist	DAX1 inh-2
CCOC(=O)c1nn(-c2ccc3c(c2)CCN3C(C)=O)cc1O	3.9	i	i	i	i	i
Cc1ccc(N2C(=O)c3ccccc3NC2c2ccccc2O)cc1 (stereo not drawn)	i	i	i	i	11	i
COc1ccc(-c2ncn(CCc3ccccc3OC)c2CC(C)C)cc1	i	i	nt	i	i	nt
O=C1NN=COc2ccccc21	i	i	i	5.7	i	i
CSc1ccc(C2Nc3cccc4cccc(c34)N2)cc1	i	i	i	5.7	i	i
O=CNC(n1cnc2c(N3CCOCC3)ncnc21)C(Cl)(Cl)Cl (stereo not drawn)	i	i	i	i	i	10.0
O=C1C2CC=C(Cl)CC2C(=O)N1CCc1c[nH]c2ccccc12 (stereo not drawn)	i	1.2	i	i	i	i
CN(CCCOC(=O)CC1C=CCC1)C1CN(Cc2cn(Cc3ccccc3Cl)nn2)S(=O)(=O)C1 (stereo not drawn)	i	i	nt	i	i	nt
O=C(CSc1nc2ccccc2nc1N1CCOCC1)N1CCN(c2cccc(C(F)(F)F)c2)CC1	i	i	nt	i	i	nt
O=C(CCSc1ccccc1)N1CCN(c2ccccc2)CC1	i	i	i	i	12	i
Cc1cc(C(=O)COc2cccc([N+](=O)[O-])c2)c(C)n1C1CC1	i	i	i	i	13	i
CCOc1ccc(-c2nnc(SCC(=O)N3CCN(c4ccccc4)CC3)o2)cc1	i	i	i	i	i	i
CCn1c(Cc2cccs2)nnc1SCC(=O)Nc1ccccc1-c1ccccc1	i	i	nt	i	i	nt
CCN(CC)C(=O)CC[C@H]1CC[C@]2(CCCN(Cc3ccncc3)C2)O1	i	i	nt	i	i	nt
O=C(NC(=S)Nc1ccc2c(c1)OCCO2)c1cccc2ccccc12	i	i	i	i	i	i
O=C(/C=C/c1ccc(Cl)cc1Cl)N1CCc2ccccc21	i	i	i	i	13	i
O=C(COc1ncnc2cc(Cl)ccc12)c1ccc2c(c1)OCCO2	i	i	i	i	i	4.8
CCOC(=O)C1CCN(C(=O)c2cc3c(ccc4ccccc43)o2)CC1	4.1	i	i	i	i	i
Cc1ccccc1S(=O)(=O)/N=C(/Nc1c(C)n(C)n(-c2ccccc2)c1=O)c1ccccc1	i	i	i	i	i	i
COc1ccc(NC(=O)c2cccs2)cc1	i	i	i	i	i	i
CC(=O)Oc1ccc(-c2csc(Nc3cccc(C)n3)n2)cc1	i	2.4	i	i	i	5.5
O=S1(=O)CC2c3ccc(F)cc3CN2CN1C1CCCC1 (stereo not drawn)	i	1.0	nt	i	i	nt
C=CC[C@@]1(c2ccccc2)Oc2ccccc2-c2nc3ccccc3nc21	i	i	nt	i	i	nt
CCC(C(=O)Nc1c(C)cccc1C)n1c(-c2ccc(=O)[nH]c2)nc2ccccc21 (stereo not drawn)	i	1.5	nt	i	i	nt
C[C@@H]1CN([C@@H](C)CO)C(=O)c2cc(N(C)C)ccc2O[C@@H]1CN(C)Cc1ccncc1	i	1.3	i	i	i	i
SMILES	DAX1 inh-1	ssDAF-12 act	FXN GAA850 act	hcDAF-12 act	hgDAF12 agonist	DAX1 inh-2
C=CCNC(=O)c1ccc(CSc2nc3ccccc3s2)cc1	i	i	i	5.7	i	i
CCOC(=O)c1ccc2nc(NC(=O)c3cccs3)sc2c1	i	i	i	i	12	4.8
Fc1ccc(CC2CCN(c3ncnc4sccc34)CC2)cc1	nt	i	nt	i	i	nt
COc1ccccc1C(CC(=O)Nc1nccs1)c1ccco1 (stereo not drawn)	i	i	i	i	i	i
CC(=O)Nc1ccc(S(=O)(=O)NCC(=O)Nc2ccc3c(c2)OCO3)cc1	i	2.1	i	i	i	i
COc1nc(-c2ccc(Cl)cc2)ccc1-c1noc(-c2ccco2)n1	i	i	i	i	i	i

From PubChem BioAssay
